Results taken from PubChem BioAssay.
Unmarked numbers belong to inactive results. For some assays here: Results with a measured potency or affinity are listed apart. Active and inactive are the calls of the source. Unless noted, how the calls were made is not given here.

Key:
[1] = antimalarial activity against Dd2 strain (AID 2302;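 active means growth inhibition above 50% at the single 2 µM test dose, taken to imply half-maximal potency below 2 µM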;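 further: 0% = DMSO untreated growth and 100% = chloroquine plus artemisinin killed control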); conditions: P. falciparum Dd2 in RBCs, LDH growth readout, 72 h; at 2 µM; stronger effect = higher value
[2] = human hepatoma cell viability loss – ATP luminescence, cytotoxicity control for P. falciparum antimalarial project, primary screen (AID 2303;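 active means inhibition above 50%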;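 further: 0% = DMSO wells and 100% = digitonin-killed cells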); conditions: HepG2 viability, 24-48 h, at 10 µM, stronger effect = higher value
[3] = target: L-lactate dehydrogenase (Plasmodium falciparum (isolate CDC / Honduras)) (UniProt Q27743); test: PfLDH activity inhibition – cell lysate, 3D7 strain, counter-screen for P. falciparum growth inhibition project (AID 2304);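 further: 0% = vehicle and 100% = reference inhibitor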; conditions: P. falciparum 3D7 crude extract, LDH APAD/NBT absorbance; at 2 µM; stronger effect = higher value
Sequence of L-lactate dehydrogenase (Plasmodium falciparum (isolate CDC / Honduras)) (Q27743 whole entry, looked up): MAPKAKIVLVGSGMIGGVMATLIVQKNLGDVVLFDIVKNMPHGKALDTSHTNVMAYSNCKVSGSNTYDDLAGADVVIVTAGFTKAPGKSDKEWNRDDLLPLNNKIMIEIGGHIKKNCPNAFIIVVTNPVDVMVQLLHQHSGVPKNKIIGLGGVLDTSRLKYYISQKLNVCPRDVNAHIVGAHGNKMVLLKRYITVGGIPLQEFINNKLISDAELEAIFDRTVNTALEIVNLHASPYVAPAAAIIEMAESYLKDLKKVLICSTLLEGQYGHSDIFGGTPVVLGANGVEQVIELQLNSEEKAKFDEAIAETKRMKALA

[4] = inhibition of 3D7 malaria parasite growth – strain 3D7 (AID 2306);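 further: 0% = DMSO wells and 100% = chloroquine plus artemisinin control wells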; conditions: P. falciparum 3D7 erythrocytic growth, LDH absorbance, 72 h; at 2 µM; stronger effect = higher value
[5] = target: Calcium-dependent protein kinase 1 (Plasmodium falciparum (isolate 3D7)) (UniProt P62344); test: PfCDPK1 kinase inhibitors, biochemical, TCAMS library (AID 1159585; cut-off not given, nearly all actives have IC50 up to about 0.98 µM;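 further: inhibitors leave more ATP so luminescence rises with inhibition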); conditions: recombinant PfCDPK1, Kinase-Glo ATP depletion luminescence
Sequence of Calcium-dependent protein kinase 1 (Plasmodium falciparum (isolate 3D7)) (P62344 whole entry, looked up): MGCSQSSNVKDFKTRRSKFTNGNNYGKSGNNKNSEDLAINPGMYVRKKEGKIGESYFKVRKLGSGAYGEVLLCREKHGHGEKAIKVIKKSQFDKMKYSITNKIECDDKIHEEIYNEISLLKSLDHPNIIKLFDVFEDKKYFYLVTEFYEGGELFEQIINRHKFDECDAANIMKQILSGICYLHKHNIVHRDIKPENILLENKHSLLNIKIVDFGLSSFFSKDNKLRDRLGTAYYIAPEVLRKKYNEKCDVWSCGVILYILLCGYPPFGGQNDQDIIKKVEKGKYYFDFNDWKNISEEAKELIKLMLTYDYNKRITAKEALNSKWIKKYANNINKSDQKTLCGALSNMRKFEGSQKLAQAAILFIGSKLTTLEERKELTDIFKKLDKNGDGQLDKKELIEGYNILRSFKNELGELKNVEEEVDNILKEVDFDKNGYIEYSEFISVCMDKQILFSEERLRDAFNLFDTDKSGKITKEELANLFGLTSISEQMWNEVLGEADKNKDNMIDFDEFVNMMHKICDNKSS

[6] = target: Plasmodium falciparum protein kinase 6 (PK6, PF3D7_1337100) (UniProt Q8IDW1); test: PfPK6 kinase inhibitors, biochemical, TCAMS library (AID 1159586); conditions: recombinant PfPK6, Kinase-Glo ATP depletion luminescence
Sequence of Plasmodium falciparum protein kinase 6 (PK6, PF3D7_1337100) (Q8IDW1 1-305): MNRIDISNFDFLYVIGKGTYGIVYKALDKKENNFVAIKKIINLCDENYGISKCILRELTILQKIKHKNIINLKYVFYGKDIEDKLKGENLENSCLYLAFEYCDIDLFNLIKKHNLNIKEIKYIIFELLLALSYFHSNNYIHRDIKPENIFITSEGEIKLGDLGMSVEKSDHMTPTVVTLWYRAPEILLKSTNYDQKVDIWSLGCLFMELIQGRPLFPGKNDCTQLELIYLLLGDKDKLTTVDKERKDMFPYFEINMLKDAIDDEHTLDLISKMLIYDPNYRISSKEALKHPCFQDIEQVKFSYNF

[7] = target: Protein kinase 7 (PK7), Plasmodium falciparum 3D7 (PF3D7_0213400) (UniProt Q7YTF7); test: inhibition of Plasmodium PK7 catalytic activity – biochemical, TCAMS antimalarial set, Kinase-Glo luminescence (AID 1159587); conditions: recombinant PfPK7, Kinase-Glo ATP depletion luminescence
Sequence of Protein kinase 7 (PK7), Plasmodium falciparum 3D7 (PF3D7_0213400) (Q7YTF7 1-343): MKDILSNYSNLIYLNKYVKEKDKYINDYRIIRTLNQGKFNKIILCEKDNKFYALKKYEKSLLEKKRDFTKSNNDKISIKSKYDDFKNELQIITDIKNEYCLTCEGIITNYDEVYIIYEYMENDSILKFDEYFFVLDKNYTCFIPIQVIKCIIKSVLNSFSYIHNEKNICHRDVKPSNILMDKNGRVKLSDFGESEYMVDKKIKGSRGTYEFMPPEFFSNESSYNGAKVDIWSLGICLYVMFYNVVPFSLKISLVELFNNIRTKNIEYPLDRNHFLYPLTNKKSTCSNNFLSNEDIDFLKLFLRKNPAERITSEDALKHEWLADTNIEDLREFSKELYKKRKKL

[8] = target: Calcium-dependent protein kinase 4 (Plasmodium falciparum (isolate 3D7)) (UniProt Q8IBS5); test: PfCDPK4 kinase inhibitors, biochemical, TCAMS library (AID 1159588; cut-off not given, nearly all actives have IC50 up to about 0.91 µM); conditions: recombinant PfCDPK4, Kinase-Glo ATP depletion luminescence
Sequence of Calcium-dependent protein kinase 4 (Plasmodium falciparum (isolate 3D7)) (Q8IBS5 whole entry, looked up): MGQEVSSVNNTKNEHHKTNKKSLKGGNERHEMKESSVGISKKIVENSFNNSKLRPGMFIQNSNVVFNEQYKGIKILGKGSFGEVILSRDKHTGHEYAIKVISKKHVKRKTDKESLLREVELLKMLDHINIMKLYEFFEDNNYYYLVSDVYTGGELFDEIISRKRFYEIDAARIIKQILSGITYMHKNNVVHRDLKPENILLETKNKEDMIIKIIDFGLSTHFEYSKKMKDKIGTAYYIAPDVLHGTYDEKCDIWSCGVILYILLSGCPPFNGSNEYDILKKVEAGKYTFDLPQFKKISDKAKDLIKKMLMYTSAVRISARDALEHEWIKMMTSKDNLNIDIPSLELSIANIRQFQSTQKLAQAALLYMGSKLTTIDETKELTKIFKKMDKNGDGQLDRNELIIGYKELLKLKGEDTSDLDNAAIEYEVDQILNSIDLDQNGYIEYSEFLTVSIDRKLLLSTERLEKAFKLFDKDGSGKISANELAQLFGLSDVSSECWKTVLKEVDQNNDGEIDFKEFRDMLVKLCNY

Compound | growth inhibition [1] | inhibition [2] | inhibition [3] [%] | growth inhibition [4] | outcome [5] | outcome [6] | outcome [7] | outcome [8]
CN(CCCCCNC(=O)/C=C/c1ccc(Cl)c(Cl)c1)CCCCc1c[nH]c2ccccc12 | 15% | 17% | 2 | 90% (active) | inactive | inactive | inactive | inactive
Cc1cc(N(C)CCN(C)C)nc(Nc2ccc(Br)cc2)n1 | 23% | 7% | -1 | 97% (active) | inactive | inactive | inactive | inactive
CCCCN1C(=O)C(c2ccccc2)(c2ccccc2)N=C1N | 34% | 19% | 7 | 87% (active) | inactive | inactive | inactive | inactive
COc1cccc(CNc2noc(-c3c(-c4ccccc4)noc3C)n2)c1OC | 86% (active) | -3% | -2 | 97% (active) | inactive | inactive | inactive | inactive
CC(C)(C)c1nn(-c2ccc(Cl)cc2)c2[nH]c(=O)c(CNC3CCCC3)cc12 | 99% (active) | -2% | 1 | 99% (active) | inactive | inactive | inactive | inactive
CN1CCN(c2ccnc3ccc(NC(=O)Nc4cccc5ccccc45)cc23)CC1 | 96% (active) | -3% | 1 | 101% (active) | inactive | inactive | inactive | inactive
Cc1cc(C(=O)Nc2ccc3c(c2)CCN3C2CCN(Cc3cccc4cc[nH]c34)C2)no1 (stereo not given) | 96% (active) | -1% | 1 | 97% (active) | inactive | inactive | inactive | inactive
CC[C@H](C)CNC(=O)c1ccnc(-c2cccc(CN(C)C3CCN(C)CC3)c2)c1 | 33% | -19% | -1 | 100% (active) | inactive | inactive | inactive | inactive
O=C(NCCN1CCCC1)c1ccc(-c2ccc(-c3nc4ccc(C(F)(F)F)cc4[nH]3)s2)cc1 | 65% (active) | 31% | 4 | 97% (active) | inactive | inactive | inactive | inactive
CC1(C)N=C(N)NC(NOCC=Cc2ccccc2)=N1 | 2% | 35% | -2 | 98% (active) | inactive | inactive | inactive | inactive
OCC1CCN(Cc2cccc(-c3cccc(-c4nc5ccc(C(F)(F)F)cc5[nH]4)c3)c2)CC1 | 101% (active) | 24% | -3 | 102% (active) | inactive | inactive | inactive | inactive
CC1(C)N=C(N)N=C(N)N1c1ccc(I)cc1 | 1% | 16% | 1 | 92% (active) | inactive | inactive | inactive | inactive
N#Cc1ccc(-c2ccc(C(=O)NCCCCN3CCC(c4ccc5c(c4OCc4ccccn4)CCCC5)CC3)cc2)cc1 | 39% | 37% | 6 | 96% (active) | inactive | inactive | inactive | inactive
CCc1cc(Br)c(CNCCCNc2cc(=O)c3ccccc3[nH]2)s1 | 45% | 6% | -10 | 90% (active) | inactive | inactive | inactive | inactive
CCC(C)NCC(O)(c1ccc(Cl)cc1)c1ccc(Cl)cc1 (stereo not given) | 76% (active) | 5% | 0 | 95% (active) | inactive | inactive | inactive | inactive
CS(=O)(=O)NCCCNCc1ccc(-c2ccc(-c3nc4ccc(C(F)(F)F)cc4[nH]3)s2)cc1 | 73% (active) | 21% | -5 | 99% (active) | inactive | inactive | inactive | inactive
Cc1cc(NC(=O)NCCN2CCC(NS(=O)(=O)c3ccc(C(F)(F)F)cc3)C2)c2ccccc2n1 (stereo not given) | 39% | 15% | -3 | 96% (active) | inactive | inactive | inactive | inactive
c1ncc(CCNc2nc(Nc3ccc4c(c3)OCO4)nc(NC3CCCC3)n2)[nH]1 | -3% | -1% | -2 | 80% (active) | inactive | inactive | inactive | inactive
COc1ccc(/C=C/C(=O)NCCCCCN2CCC(c3c[nH]c4ccccc34)CC2)cc1O | 1% | 9% | -5 | 91% (active) | inactive | inactive | inactive | inactive
COc1cc(C=NNc2nc(Nc3ccccc3)nc(Nc3ccccc3)n2)ccc1OCc1ccccc1[N+](=O)[O-] | 18% | 8% | 3 | 98% (active) | inactive | inactive | inactive | inactive

Compound | growth inhibition [1] | inhibition [2] | inhibition [3] [%] | growth inhibition [4] | outcome [5] | outcome [6] | outcome [7] | outcome [8]
CCCCCN1CCCC1CNS(=O)(=O)c1cccc(C(=O)Nc2cccc(C#N)c2)c1 (stereo not given) | 7% | 19% | -1 | 90% (active) | inactive | inactive | inactive | inactive
CC(=O)Nc1nc(C(=O)Nc2cccc(-c3ccc(-c4nc5ccccc5[nH]4)cc3)c2)cs1 | 60% (active) | 88% (active) | -2 | 101% (active) | inactive | inactive | inactive | inactive
N#CCOc1c(C2CCN(CCCCNC(=O)c3ccc(-c4ccc(C(F)(F)F)cc4)cc3)CC2)ccc2c1CCCC2 | 48% | 59% (active) | 4 | 97% (active) | inactive | inactive | inactive | inactive
COc1ccccc1C1CC(c2ccc(Br)cc2)=NN1C(=O)c1ccccc1 (stereo not given) | 59% (active) | 12% | -6 | 85% (active) | inactive | inactive | inactive | inactive
Cc1cc(NC(=O)c2ccco2)ccc1OC1CCN(Cc2ccc(C#N)cc2)CC1 | 89% (active) | 2% | -1 | 92% (active) | inactive | inactive | inactive | inactive
Cc1nn(CCOC(=O)NC(NCC2COc3ccccc3O2)C(Cl)(Cl)Cl)cc1[N+](=O)[O-] (stereo not given) | 99% (active) | -9% | 2 | 99% (active) | inactive | inactive | inactive | inactive
CC(=NNC(=S)NC(c1ccccc1)c1ccccc1)c1ccccn1 | 97% (active) | 45% | -2 | 98% (active) | inactive | inactive | inactive | inactive
CN1CCN(c2cccc(NC(=O)c3ccc(-c4ccc(C#N)cc4)cc3)c2)CC1 | 7% | 31% | 2 | 84% (active) | inactive | inactive | inactive | inactive
CN1CCC(Oc2ccc(CN3CC[C@H](NC(=O)c4ccc(F)c(F)c4)C3)c3ccccc23)C1 (stereo not given in full) | 27% | 20% | 2 | 91% (active) | inactive | inactive | inactive | inactive
COc1ccc2nc(-c3ccccc3)cc(NCCCNc3cc(-c4ccccc4)nc4ccc(OC)cc34)c2c1 | 99% (active) | 100% (active) | 9 | 99% (active) | inactive | inactive | inactive | inactive
CO/C(=C\C=C\c1cc2cc(Cl)c(Cl)cc2[nH]1)C(=O)NCCN1CCCCC1 | 86% (active) | 16% | 1 | 81% (active) | inactive | inactive | inactive | inactive
COc1ccc(NC(=O)Nc2ccc(Nc3nc(C)cc(N(C)C)n3)cc2)cc1 | 99% (active) | 11% | -3 | 102% (active) | inactive | inactive | inactive | inactive
COc1ccc(-c2cccc(NC(=O)c3cccs3)c2)cc1CN1CCCN(C)CC1 | 30% | 17% | 9 | 100% (active) | inactive | inactive | inactive | inactive
CN(C)CCC1CCN(CCS(=O)(=O)c2cccc(Nc3ccc(-c4cccc(F)c4)cn3)c2)CC1 | 59% (active) | 94% (active) | 5 | 100% (active) | inactive | inactive | inactive | inactive
CCCCCCc1cc2cc(-c3csc(C=Cc4ccccc4)n3)c(=O)oc2cc1O | 75% (active) | 17% | 2 | 96% (active) | inactive | inactive | inactive | inactive
Cc1ccccc1C1CCN(C2CCC(NC(=O)/C=C/c3cccc(Cl)c3F)CC2)CC1 (stereo not given) | 37% | 87% (active) | 4 | 101% (active) | inactive | inactive | inactive | inactive
N#Cc1ccc(-c2ccc(C(=O)NCCCCN3CCC(c4cc(Br)c5c(c4O)CCCC5)CC3)cc2)cc1 | 50% (active) | 93% (active) | 7 | 101% (active) | inactive | inactive | inactive | inactive
COc1ccc(-c2ccc(NC(=O)c3cccc(Cl)c3)cc2)cc1CN1CCCC1 | 84% (active) | 35% | 4 | 100% (active) | inactive | inactive | inactive | inactive
O=c1cc(NCCCNCc2ccc(Cl)c(Cl)c2)[nH]c2ccc(Oc3ccccc3)cc12 | 29% | 1% | 2 | 92% (active) | inactive | inactive | inactive | inactive
FC(F)(F)c1ccc2nccc(NN=Cc3ccccc3)c2c1 | 2% | 7% | -1 | 92% (active) | inactive | inactive | inactive | inactive
